Experimental data as given in PubChem BioAssay.
Active and inactive are the calls of the source.

Tests used:
[1] = test system: Wnt5a (protein binding on small-molecule microarray); test: Wnt5a binders on small-molecule microarray, primary screen, biophysical, 635/667 nm fluorescence (AID 1142); details: 635 nm fluorescence, higher = more signal;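 also: fluorescence read at 667 nm with signal to noise per printed feature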
[2] = cell viability in Huh7 cells, primary screen, cytotoxicity control for HCV replication inhibitor project, CellTiter-Glo luminescence, basal, 48 h (AID 1143); details: Huh7 HCV replicon, higher = more signal, called active from +8 up or from −8 down;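 also: Huh7 hepatoma cells carrying a hepatitis C replication reporter with no stimulus; test concentration not given here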
[3] = CREB reporter modulators without forskolin, primary screen, cell-based, PC12, CRE-LacZ reporter, unstimulated (AID 1145); details: no forskolin, luminescence, 4.5 h, higher = more signal, called active from +8 up or from −8 down
[4] = CREB reporter modulators under forskolin, primary screen, cell-based, PC12, CRE-LacZ reporter, forskolin-stimulated (AID 1146); details: luminescence, 4.5 h, higher = more signal, called active from +8 up or from −8 down;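 also: PC12 cells with 6xCRE LacZ reporter stimulated by forskolin 10 µM; beta-galactosidase reporter signal reflecting CREB driven transcription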
[5] = target: Streptavidin (Streptomyces avidinii) (UniProt P22629); test: streptavidin binders on small-molecule microarray, primary screen, artefact control for SMM compound annotation, biophysical, 635/667 nm fluorescence (AID 1147); details: streptavidin binding, higher = more signal;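 also: signal reflects streptavidin binding to arrayed compounds as a control protein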
[6] = small-molecule binders of probe aInhba, primary screen, biochemical, small-molecule microarray, 635/667 nm fluorescence (AID 1148); details: higher = more signal;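 also: score merges 667nm spot fluorescence with signal-to-noise for antibody binding to printed compounds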
[7] = target: Torsin-1A (Homo sapiens) (UniProt O14656); test: torsin A binders from cell lysate, primary screen, small-molecule microarray, wild-type, 635/667 nm (AID 1149); details: COS7 hTOR1A-WT lysate, 635 nm fluorescence, higher = more signal
[8] = target: Torsin-1A (Homo sapiens) (UniProt O14656); test: small-molecule binders of mutant TOR1A in lysate, primary screen, cell lysate, small-molecule microarray, COS7 lysate, 635/667 nm fluorescence (AID 1150); details: COS7 hTOR1A mutant lysate, 635 nm fluorescence, higher = more signal;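 also: score pools 667 nm emission and signal to noise measuring lysate protein binding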
[9] = test system: Sonic hedgehog protein (Shh); test: small-molecule binders of Shh protein, primary screen, biochemical, small-molecule microarray, 635/667 nm fluorescence (AID 1151); details: small-molecule microarray binding, 635 nm fluorescence; higher = more signal;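 also: Shh protein binding to compounds spotted on small-molecule microarray slides; score combines spot fluorescence intensity with signal-to-noise across triplicate slides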
[10] = E. coli DRC41 culture turbidity changes, primary screen, E. coli filamentation inducer project, strain DRC41, OD650, 48 h (AID 1152);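 also: E. coli MC1000 strain DRC41 lacking acrAB efflux pump and sulA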; details: E. coli DRC41 (acrAB sulA), higher = more signal, called active from +8 up or from −8 down
[11] = small-molecule binders of probe aLefty1, primary screen, biochemical, small-molecule microarray, 635/667 nm fluorescence (AID 1153); details: higher = more signal;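 also: score merges spot fluorescence with signal-to-noise ratio from the scanned slide images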
[12] = PSAC antagonists in infected red cells, primary screen, cell-based, P. falciparum Indochina, OD700, 1 h (AID 1154); details: P. falciparum Indochina infected RBC osmotic lysis, higher = more signal, called active from +8 up or from −8 down
[13] = PSAC antagonists in infected red cells, primary screen, cell-based, P. falciparum Indochina, OD700, 2 h (AID 1155);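 also: lysis reports solute entry through the parasite surface anion channel PSAC; channel blockers reduce lysis of infected cells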; details: P. falciparum Indochina infected erythrocytes, osmotic lysis OD700; higher = more signal, called active from +8 up or from −8 down
[14] = osmotic lysis modulators in infected erythrocytes, primary screen, PSAC antagonist project, cell-based, P. falciparum Indochina, OD700, 3 h (AID 1156); details: higher = more signal, called active from +8 up or from −8 down
[15] = PSAC antagonists in infected red cells, primary screen, cell-based, P. falciparum Indochina, OD700, 18 h (AID 1157); details: P. falciparum Indochina infected erythrocytes, osmotic lysis OD700, 18 h; higher = more signal, called active from +8 up or from −8 down
[16] = modulators of S6 phosphorylation in cells, primary screen, cell-based, A549, cytoblot, luminescence, serum-stimulated (AID 1158); details: A549 phospho-S6 cytoblot, 5 h, higher = more signal;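 also: serum-stimulated A549 lung adenocarcinoma cells; signal is phosphorylated S6 detected by cytoblot immunostaining with HRP secondary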
[17] = target: NADPH oxidase 2 (Homo sapiens) (UniProt P04839); test: NOX2-dependent H2O2 signal modulators, primary screen, NOX inhibitor project, cell-based, HEK293-NOX2, PMA-stimulated, Amplex Red fluorescence (AID 1159); details: 45 min, higher = more signal, called active from +8 up or from −8 down; also: test concentration not given here
[18] = target: NADPH oxidase 4 (Homo sapiens) (UniProt Q9NPH5); test: NOX4-dependent H2O2 signal modulators, primary screen, NOX inhibitor project, cell-based, HEK293-NOX4, tetracycline-induced, Amplex Red fluorescence (AID 1160); details: 45 min, higher = more signal, called active from +8 up or from −8 down
[19] = target: NADPH oxidase 5 (Homo sapiens) (UniProt Q96PH1); test: NOX5-dependent H2O2 signal modulators, primary screen, NOX inhibitor project, cell-based, HEK293-NOX5, Amplex Red fluorescence (AID 1161); details: HEK293-NOX5, ionomycin, 45 min, higher = more signal
[20] = A549 cell viability effects, profiling panel, calcein-AM fluorescence, 48 h, basal (AID 1162); details: higher = more signal; also: test concentration not given here

Torsin-1A (Homo sapiens), sequence (O14656 whole entry, looked up): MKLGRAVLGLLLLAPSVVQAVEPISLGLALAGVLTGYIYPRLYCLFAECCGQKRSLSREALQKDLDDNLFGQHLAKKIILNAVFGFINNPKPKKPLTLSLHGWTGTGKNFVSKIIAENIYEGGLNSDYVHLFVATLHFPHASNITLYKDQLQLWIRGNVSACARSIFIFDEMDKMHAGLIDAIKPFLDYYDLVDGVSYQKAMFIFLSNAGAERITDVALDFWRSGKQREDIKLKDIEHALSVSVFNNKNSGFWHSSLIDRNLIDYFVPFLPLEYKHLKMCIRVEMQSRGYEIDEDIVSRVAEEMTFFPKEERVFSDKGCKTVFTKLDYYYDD
NADPH oxidase 2 (Homo sapiens), sequence (P04839 whole entry, looked up): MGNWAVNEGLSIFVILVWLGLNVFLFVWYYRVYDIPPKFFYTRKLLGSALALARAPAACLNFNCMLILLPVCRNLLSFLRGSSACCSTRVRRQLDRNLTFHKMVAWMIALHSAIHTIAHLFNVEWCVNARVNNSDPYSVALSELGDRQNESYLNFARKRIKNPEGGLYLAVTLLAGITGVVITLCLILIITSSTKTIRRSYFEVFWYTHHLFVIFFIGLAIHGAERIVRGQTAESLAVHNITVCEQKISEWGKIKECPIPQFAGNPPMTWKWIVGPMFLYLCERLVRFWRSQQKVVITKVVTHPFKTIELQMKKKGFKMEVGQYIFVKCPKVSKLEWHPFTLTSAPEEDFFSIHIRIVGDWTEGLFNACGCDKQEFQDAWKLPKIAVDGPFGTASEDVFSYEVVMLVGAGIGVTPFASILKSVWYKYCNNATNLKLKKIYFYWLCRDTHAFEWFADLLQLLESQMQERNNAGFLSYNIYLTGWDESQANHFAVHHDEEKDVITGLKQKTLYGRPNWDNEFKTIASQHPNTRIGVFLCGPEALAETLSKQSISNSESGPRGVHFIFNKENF
NADPH oxidase 5 (Homo sapiens), sequence (Q96PH1 whole entry, looked up): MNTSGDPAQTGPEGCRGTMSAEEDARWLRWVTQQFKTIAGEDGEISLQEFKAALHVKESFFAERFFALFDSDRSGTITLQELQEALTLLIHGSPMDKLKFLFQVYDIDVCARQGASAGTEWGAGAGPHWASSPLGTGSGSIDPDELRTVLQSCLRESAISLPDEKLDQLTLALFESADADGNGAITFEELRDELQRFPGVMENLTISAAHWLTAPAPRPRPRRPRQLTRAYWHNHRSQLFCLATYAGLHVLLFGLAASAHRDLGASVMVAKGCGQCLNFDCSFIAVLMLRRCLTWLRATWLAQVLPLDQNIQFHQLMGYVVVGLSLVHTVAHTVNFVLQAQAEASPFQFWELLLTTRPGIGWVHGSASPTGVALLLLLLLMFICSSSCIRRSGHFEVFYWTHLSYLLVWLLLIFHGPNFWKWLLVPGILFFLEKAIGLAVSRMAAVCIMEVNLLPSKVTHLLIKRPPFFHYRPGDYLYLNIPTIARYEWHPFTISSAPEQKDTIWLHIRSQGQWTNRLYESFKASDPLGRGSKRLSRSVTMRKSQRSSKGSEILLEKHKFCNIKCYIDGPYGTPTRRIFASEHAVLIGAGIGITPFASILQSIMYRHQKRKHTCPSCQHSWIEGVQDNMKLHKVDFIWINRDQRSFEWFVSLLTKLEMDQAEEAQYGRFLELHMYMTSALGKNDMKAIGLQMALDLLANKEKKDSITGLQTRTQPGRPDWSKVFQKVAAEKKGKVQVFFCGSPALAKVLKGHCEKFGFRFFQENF
NADPH oxidase 4 (Homo sapiens), sequence (Q9NPH5 whole entry, looked up): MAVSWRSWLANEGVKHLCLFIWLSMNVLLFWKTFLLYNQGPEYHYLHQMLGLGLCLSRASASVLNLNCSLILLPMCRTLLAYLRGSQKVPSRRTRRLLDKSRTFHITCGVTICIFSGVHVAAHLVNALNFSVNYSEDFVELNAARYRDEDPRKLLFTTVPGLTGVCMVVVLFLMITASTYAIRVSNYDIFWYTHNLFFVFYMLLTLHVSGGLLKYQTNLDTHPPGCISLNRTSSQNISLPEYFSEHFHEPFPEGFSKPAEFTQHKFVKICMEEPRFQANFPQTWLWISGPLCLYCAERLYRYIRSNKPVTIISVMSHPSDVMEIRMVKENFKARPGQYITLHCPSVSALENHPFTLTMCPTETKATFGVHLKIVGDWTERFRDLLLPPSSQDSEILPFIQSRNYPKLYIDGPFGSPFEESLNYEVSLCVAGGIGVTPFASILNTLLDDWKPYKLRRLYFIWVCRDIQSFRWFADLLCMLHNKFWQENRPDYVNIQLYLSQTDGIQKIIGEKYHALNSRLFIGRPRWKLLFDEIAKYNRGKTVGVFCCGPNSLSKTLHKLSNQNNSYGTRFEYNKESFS
Streptavidin (Streptomyces avidinii), sequence (P22629 whole entry, looked up): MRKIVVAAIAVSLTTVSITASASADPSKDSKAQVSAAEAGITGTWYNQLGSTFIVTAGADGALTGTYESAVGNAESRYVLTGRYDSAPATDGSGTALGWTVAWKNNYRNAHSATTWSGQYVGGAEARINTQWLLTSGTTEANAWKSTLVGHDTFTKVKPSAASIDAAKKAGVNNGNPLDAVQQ

For CCOC(=O)C[C@H]1[C@H](OC(=O)c2ccc(C(=O)c3ccccc3)cc2)[C@@H](NC(=O)Cc2ccc(OC)cc2)c2cc(OCCCO)ccc2N1C(=O)Cc1ccc(OC)cc1, which composite z-score [1] is on record?
The composite z-score was 0.296.

And the z-score [2]?
The z-score was -0.69 (inactive).

What about the z-score [3] of the same molecule?
The z-score was 2.14 (inactive).

What about the z-score [4] of the same molecule?
The z-score was -0.899 (inactive).

What about the composite z-score [5] of the same molecule?
Its composite z-score is 0.598.

And the composite z-score [6]?
The composite z-score was -0.122.

And the composite z-score [7]?
The composite z-score was 0.226.

What about the composite z-score [8] of the same molecule?
The composite z-score was 0.413.

And the composite z-score [9]?
Its composite z-score is 0.697.

And the z-score [10]?
Its z-score is 1.89 (inactive).

And the composite z-score [11]?
The composite z-score was 0.357.

What about the z-score [12] of the same molecule?
The z-score was 4.37 (inactive).

What about the z-score [13] of the same molecule?
The z-score was -0.625 (inactive).

And the z-score [14]?
The z-score was 0.0901 (inactive).

And the z-score [15]?
The z-score was -1.14 (inactive).

And the z-score [16]?
The z-score was 1.

And the z-score [17]?
The z-score was 0.676 (inactive).

What about the z-score [18] of the same molecule?
The z-score was 0.79 (inactive).

And the z-score [19]?
The z-score was 1.52.

What about the z-score [20] of the same molecule?
Its z-score is 2.13.

What does the source list for [N-]=[N+]=Nc1ccccc1[C@H]1OC(c2ccc(OCCCO)cc2)=N[C@@]1(Cc1ccccc1)C(N)=O?
composite z-score [1]: 0.792; z-score [2]: -3.44 (inactive); z-score [3]: 0.862 (inactive); z-score [4]: -1.89 (inactive); composite z-score [5]: 1.92; composite z-score [6]: 0.329; composite z-score [7]: 0.596; composite z-score [8]: 0.622; composite z-score [9]: 0.281; z-score [10]: 1.99 (inactive); composite z-score [11]: 0.752; z-score [12]: 31.6 (active); z-score [13]: 28.4 (active); z-score [14]: 1.64 (inactive); z-score [15]: 7.66 (inactive); z-score [16]: 1.8; z-score [17]: -1.71 (inactive); z-score [18]: 0.363 (inactive); z-score [19]: -0.45; z-score [20]: -0.297
